Source: PubChem (National Center for Advancing Translational Sciences (NCATS))
Shown is part of a subset that was picked to be rich in hits.
Shiga inhibitor – A qHTS for Small Molecule Inhibitors of Shiga Toxin; Vero cells, Shiga toxin protein synthesis inhibition reporter; inhibition, % at 38.7 µM; 290,000 tested, 9.2% active; in the data active means inhibition mostly above about 28%, no sharp cut-off; inactive means mostly below about 43%; further: 0% is about no effect
RE007 growth inh – qHTS Assay for Inhibitors of the HIV-1 protein Vpr; S. pombe RE007 Vpr strain, BacTiter-Glo ATP luminescence, 24 h; Potency, µM (highest dose often 92.2 µM), for the others: top-dose activity change, negative = less growth, hits mostly inhibitors; 360,000 tested, 0.21% active; AID 651644, 2012; active means well fitted falling curve with a large enough effect; inconclusive means small, poorly fitted or top-dose-only effect; inactive means no such curve, though single readings can be large or run the other way; further: potency means the concentration at half of the fitted maximal effect; on the % scale 0 is the no-effect control and ±100 the full control effect; nearly all actives have a fitted effect of over 50% in size
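Fission yeast RE007 carrying one integrated HIV-1 vpr copy, seeded at OD 0.01 in PMG+AL medium with 23 nL pinned compound. Grown 24 h at 30 degrees; viability read by BacTiter-Glo luminescence after 5 min.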
CHX counter – Cycloheximide Counterscreen for Small Molecule Inhibitors of Shiga Toxin | max response, % | 300,000 tested, 12% active | cell reporter, cycloheximide protein synthesis inhibition counterscreen; in the data active means max response mostly above about 13%, no sharp cut-off; inactive means mostly below about 14%; further: read at 38.3 µM for the half of the compounds with a filed dose; 0% is about no effect
TbPYK inhibitor – qHTS of Trypanosoma Brucei Inhibitors | pyruvate kinase (Trypanosoma brucei), Q57TT1 | TbPYK enzyme, Kinase-Glo Plus ATP luminescence, 45 min | Potency, µM (series often up to 76.8 µM), inactives show at the top dose activity, negative = inhibition, usual class: inhibitors | 410,000 tested, 0.12% active; further: potency means the concentration at half of the fitted maximal effect; on the % scale 0 is the no-effect control and ±100 the full control effect; nearly all actives have a fitted effect of over 50% in size
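T. brucei PYK with substrate was exposed to pin-transferred compounds across a concentration series, then started with 130 uM ADP (final). After 45 min at room temperature, Kinase-Glo Plus luminescence was read, normalized and curve-fitted.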
Giardia FBPA inh – qHTS Assay for Inhibitors of Fructose-1,6-bisphosphate Aldolase from Giardia Lamblia | A8B2U2 | purified Giardia FBPA | Potency, µM (doses to about 59.6 µM), for the others: at the highest dose activity, negative = inhibition, actives largely listed as inhibitors | 290,000 tested, 0.71% active; further: potency means the concentration at half of the fitted maximal effect; on the % scale 0 is the no-effect control and ±100 the full control effect; nearly all actives have a fitted effect of over 55% in size
Target sequence (A8B2U2 whole entry, looked up): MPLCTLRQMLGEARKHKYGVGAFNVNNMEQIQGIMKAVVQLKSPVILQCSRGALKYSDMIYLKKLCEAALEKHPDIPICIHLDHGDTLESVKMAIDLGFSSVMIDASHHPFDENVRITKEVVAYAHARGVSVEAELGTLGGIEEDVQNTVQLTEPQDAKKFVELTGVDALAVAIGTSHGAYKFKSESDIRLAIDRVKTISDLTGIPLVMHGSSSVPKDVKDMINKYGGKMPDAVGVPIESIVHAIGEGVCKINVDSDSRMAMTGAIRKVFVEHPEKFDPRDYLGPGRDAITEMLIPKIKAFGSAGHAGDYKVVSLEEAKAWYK
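40 nM FBPA preincubated 10 min at RT with compound (up to 57.5 uM final), then substrate plus GAPDH/TPI/NAD/arsenate coupling and diaphorase/resazurin added. Fluorescence read after 20 min at RT, 525/598 nm.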
LmPK inh – qHTS Assay for Inhibitors of Leishmania Mexicana Pyruvate Kinase (LmPK); purified LmPK, Kinase-Glo ATP luminescence, 1 h; Potency, µM (highest dose often 57.5 µM), for the others: at the top dose activity change, negative = inhibition, actives largely listed as inhibitors; 290,000 tested, 0.37% active; AID 1721, 2009; further: potency means the concentration at half of the fitted maximal effect; on the % scale 0 is the no-effect control and ±100 the full control effect
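Pyruvate kinase activity monitored as ATP production (luciferase luminescence). Conditions: 0.1 nM enzyme, 0.5 mM PEP, 0.1 mM ADP, 1 h, RT; normalized against uninhibited and no-enzyme wells.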
An asterisk follows results filed as active; ? = inconclusive; · = no result given. Unless noted, the call rests on the fitted dose curve; in most records, active means well fitted curve in the direction sought with a large enough effect; inconclusive means small, poorly fitted or top-dose-only effect, or another doubt; inactive means no such curve, though single readings can be large; an effect the other way counts as inactive or inconclusive.

SMILES | Shiga inhibitor | RE007 growth inh | CHX counter | TbPYK inhibitor | Giardia FBPA inh | LmPK inh
Cc1ccc(S(=O)(=O)N(Cc2ccccc2)c2ccccc2C(=O)NCc2ccco2)cc1 | 31 | 15% | 25* | -10% | -5% | 3%
Cc1c(C(=O)N2CCc3ccccc32)oc2ccccc12 | 69* | -20% | 55* | 0% | -8% | ?
CCOc1ccccc1NC(=O)c1ccc(F)c(S(=O)(=O)N2CCN(c3ccc(F)cc3)CC2)c1 | · | · | · | 2% | · | ·
Cc1ccc(-c2ccccc2)n1-c1cccc(C(=O)O)c1 | 163* | ? | 66* | -10% | 17% | 2%
COc1ccc(-c2nn(-c3ccccc3)cc2N)cc1 | 183* | -16% | 61* | -2% | -2% | -4%
COc1cccc(/C=N/NC(=O)CSc2ccccc2C)c1OC | 37 | 17% | -2 | -6% | 3% | -2%
COc1cccc(NC(=S)/C(=C(\[O-])c2cc(C)n(-c3ccccc3F)c2C)[n+]2ccc(N(C)C)cc2)c1 | 76 | -15% | 26* | 0% | -20% | 9%
O=C(OCc1ccc(C(=O)c2ccccc2)cc1)c1cccc(-c2nnc(-c3ccccc3)o2)c1 | 64* | 13% | 22* | -2% | 5% | -5%
CCOC(=O)C1CCN(C(c2ccc(SC)cc2)c2c(O)cc(C)n(Cc3ccco3)c2=O)CC1 (configuration not stated) | · | · | · | -7% | · | ·
C[C@H]1[C@H]2CC[C@H]3[C@@H]4CC=C5C[C@@H](N(C)C)CC[C@]5(C)[C@H]4CC[C@]23CN1C | · | · | · | · | 7% | ·
CCCCCCCNc1cccc(C)c1 | 5 | -14% | -3 | 0% | 3% | 0%
CNC(=O)c1c(NC(=O)c2ccco2)sc2c1CCC2 | 49 | -16% | 31* | -9% | · | 3%
O=C(CC(Nc1ccccc1Cl)C(=O)O)c1ccccc1 (configuration not stated) | 91* | -10% | 68* | -15% | -3% | 6%
COc1ccc(CCNc2ncnc3c2cnn3-c2ccc(C)c(Cl)c2)cc1 | · | · | · | -5% | · | ·
O=c1c2ccccc2oc2ccc(NCCCN3CCOCC3)cc12 | 43* | -22% | 36* | -8% | 1% | 2%
COc1ccc(Oc2nccc(-c3ccc(Cl)cc3)n2)cc1 | 9 | -22% | 0 | -3% | 7% | 3%
O=C(CN1CCN(Cc2ccc(F)cc2Cl)C1=O)NCCc1ccccc1 | 16 | 0% | 14* | 2% | 0% | 12%
CCc1cccc(NC(=O)c2cc3c(=O)oc4ccc(C)cc4c3s2)c1 | · | · | · | -7% | · | ·
O=[N+]([O-])c1ccc(S(=O)(=O)N/N=C/c2ccc3c(c2)OCO3)cc1 | 50* | 10% | 31* | -2% | ? | 0%
O=C(CC(=O)c1ccccc1)Nc1ccc(Cl)cc1 | 80* | -21% | 36* | 13% | -2% | -2%
C=C(CC1([C@@H](NP(=O)(c2ccccc2)c2ccccc2)[C@H]2C[C@@H]2CCN(C(=O)OCC)S(=O)(=O)c2ccc(C)cc2)CC1)c1ccccc1 | · | · | · | · | 0% | ·
CO[C@@H]1c2cc(F)ccc2/C(=C\CCOC(=O)C/C=C/c2ccccc2)[C@H]1C | · | · | · | · | -1% | ·
COc1cccc(NC(=O)C2CCCN(S(=O)(=O)c3cn(C(C)C)cn3)C2)c1 (configuration not stated) | · | · | · | 4% | · | ·
CC(C)N1CC(O)=C(c2nc3ccccc3[nH]2)C1=N | 77* | 1% | 52* | 3% | -7% | 1%
Cc1onc(-c2ccccc2)c1C(=O)Nc1sc2c(c1C(N)=O)CCC2 | -6 | -7% | -4 | -4% | -21% | -3%
